The values below come from PubChem BioAssay AID2205 (University of Pittsburgh Molecular Library Screening Center, 2009).

Out of some 200,000 compounds screened, about 1,600 (0.8%) were called active.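 Rule for the calls: active = plate Z-score above 3 for both tubulin-high and condensed-nucleus cell shares, with cell loss under 80%, at 10 µM; inactive = the rest, inconclusive results apart.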 Only a selection was taken, and actives are over-represented in it overall.

The assay is described as follows: microtubule stabilizers in HeLa cells, primary screen, imaging, high-content imaging (AID 2205).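 For % tubulin-high responders: anti alpha tubulin signal scored within the nucleus-defined area of each cell.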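 For toxicity: 0% = mean cell density of plate MIN control wells and 100% = no cells.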 The settings on record: HeLa tubulin immunostaining HCS, 24 h, at 10 µM; % Hoechst-high responders: measured here: nuclear condensation Hoechst responders, stronger effect = higher value, share of cells brighter than vehicle mean+2SD; % tubulin-high responders: stronger effect = higher value, share of cells brighter than vehicle mean+2SD; toxicity: measured here: cytotoxicity by cell density.
Regarding `CCOc1ccc(NC(=S)N2CCC(N(C)CC3CCCO3)CC2)cc1` (stereo unspecified), the % Hoechst-high responders came out at 1.17%, the % tubulin-high responders is 2.22% (inactive) and the toxicity was 7.25%.
For `CCO[C@H]1OC(C(=O)Nc2ccccc2)=C[C@@H](C2CC2)[C@@H]1CCCO` the same measures were 1.42%, 1.2% (inactive) and 3.73%.
`C/C(CC1CC(C)(C)OC1=O)=N/Nc1nc(-c2ccccc2)cs1` (stereo unspecified): the % Hoechst-high responders stood at 2.24%, the % tubulin-high responders was 6.39% (inactive) and the toxicity came out at 11.5%.
For `Nc1nonc1-n1nnc(C(=O)N/N=C/c2cc(Br)ccc2O)c1CSC1=NCCS1` the same measures were 0.673%, 9.12% (inactive) and 24.4%.
The matching figures for `CN(NC(=O)c1ccccc1F)c1nc(C(F)(F)F)nc2ccccc12`: 59.1%, 12.1% (active) and 32.2%.
For `Cc1ccc(CNC(=O)CCNS(=O)(=O)c2ccc(Br)s2)cc1` the same measures were 2.82%, 2.88% (inactive) and 3.85%.
Turning to `O=C(Cc1ccccc1)NC(=S)Nc1ccc(N2CCCCC2)cc1`, the % Hoechst-high responders was 2.7%, the % tubulin-high responders is 1.21% (inactive) and the toxicity was 5.2%.
For `C/C(=N\NC(=O)c1ccccc1C)c1ccc(N2CCOCC2)cc1` the same measures were 0.821%, 1.28% (inactive) and 5.09%.
The matching figures for `CCOc1ccc(Br)cc1S(=O)(=O)Nc1ccc(C(=O)OC(C)C(=O)N(C)c2ccccc2)cc1` (stereo unspecified): 0.626%, 6.66% (inactive) and 0.658%.
On to `CN1C(=O)/C(=C\c2ccc(-c3ccccc3)o2)SC1=S`, for which the % Hoechst-high responders stood at 1.77%, the % tubulin-high responders is 6.05% (inactive) and the toxicity is 4.81%.
For `Cc1ccc(/C=N/NC(=O)c2sccc2OCc2ccc(F)cc2)cc1` the same measures were 18.4%, 39.2% (active) and 68.8%.
The matching figures for `Cc1cc(-c2nnc(CCC(=O)NC(c3ccccc3)c3ccccc3)o2)no1`: 1.8%, 2.51% (inactive) and 7.53%.
For `Cc1ccc(C(=O)OCC(=O)NCc2ccc3c(c2)OCO3)s1` the same measures were 1.59%, 1.75% (inactive) and 6.77%.
As to `COc1ccc(OC)c(Nc2nc(-c3ccc(O)c(O)c3)cs2)c1`, the % Hoechst-high responders is 33.9%, the % tubulin-high responders is 34% (active) and the toxicity was 37%.
The matching figures for `COC(=O)c1ccc(CN2CCN(CCCc3ccccc3)C(CCO)C2)cc1` (stereo unspecified): 1.96%, 3.41% (inactive) and 10.2%.
The matching figures for `NS(=O)(=O)c1ccc(CCNC(=O)CCCn2c(SCC(=O)N3CCCC3)nc3ccsc3c2=O)cc1`: 2.7%, 1.43% (inactive) and 6.34%.
Regarding `CN(C)CCCn1c(SCCN2C(=O)c3ccccc3C2=O)nc2ccccc2c1=O`, the % Hoechst-high responders is 1.95%, the % tubulin-high responders is 2.16% (inactive) and the toxicity was determined as 6.21%.
Regarding `COc1ccc(-n2c(C)nn(CC3CC3)c2=O)cc1`, the % Hoechst-high responders came out at 1.41%, the % tubulin-high responders is 0.918% (inactive) and the toxicity turned out to be 4.19%.
For `Cc1oc2cc([N+](=O)[O-])c(O)c([N+](=O)[O-])c2c1C(=O)c1ccc(Br)cc1` the same measures were 1.62%, 3.42% (inactive) and 6.71%.
For `CCOc1ccc(C2C(C(=O)NC)=C(C)Nc3nc4ccccc4n32)cc1OC` (stereo unspecified) the same measures were 1.52%, 3.35% (inactive) and 7.37%.
Turning to `Cc1cc(-c2csc(N)n2)c(C)n1-c1ccccc1`, the % Hoechst-high responders came to 2.12%, the % tubulin-high responders is 6.37% (inactive) and the toxicity was found to be 3.22%.
Turning to `CCCCOc1ccc(NC(=O)[C@@H]2CCCN2C(=O)C2CCN(S(=O)(=O)c3ccc(C)cc3)CC2)cc1`, the % Hoechst-high responders was 12%, the % tubulin-high responders is 23.9% (active) and the toxicity was determined as 63.4%.
For `Nc1c(C(=O)O)cnn1-c1ccccc1` the same measures were 1.87%, 1.93% (inactive) and 3.6%.
The matching figures for `COc1ccc(-c2cc(C(=O)NCc3ccco3)no2)cc1OC`: 1.41%, 1.62% (inactive) and 8.27%.
Take `O=C(CN1CCN(Cc2ccc(F)cc2Cl)C1=O)NCc1cccs1`: the % Hoechst-high responders came out at 1.49%, the % tubulin-high responders is 1.68% (inactive) and the toxicity was 2.53%.
The matching figures for `COC(=O)N/N=C/c1cn(CCCOc2ccc(C)cc2)c2ccccc12`: 1.65%, 1.39% (inactive) and 0.806%.
The matching figures for `CCOC(=O)CSC1=C(C#N)C(c2sccc2C)CC(=O)N1` (stereo unspecified): 46%, 25.8% (active) and 48.2%.
For the compound `Cc1cc(C)c2c(c1)cc(C)c1nnc(SCC(=O)Nc3cc(C)on3)n12`, the % Hoechst-high responders was 18.1%, the % tubulin-high responders was 40.6% (active) and the toxicity was 66.4%.
The matching figures for `CCN1CCN(C(=O)c2ccccc2N(C)S(=O)(=O)c2ccc(C)cc2)CC1`: 1.51%, 2.85% (inactive) and 4.04%.
Turning to `CCCCC(=O)NNC(=S)NC(=O)C(c1ccccc1)c1ccccc1`, the % Hoechst-high responders came to 1.83%, the % tubulin-high responders is 2.83% (inactive) and the toxicity was determined as 2.74%.
The matching figures for `O=C(NC1CCCCCC1)c1cccnc1Sc1ccc(Cl)cc1`: 1.73%, 4.58% (inactive) and 7.66%.
For `Cc1cc(NC(=O)CSc2nnc(Nc3ccccc3F)s2)no1` the same measures were 2.66%, 2.72% (inactive) and 6.41%.
The matching figures for `CCOC(=O)N1CCN(C(=O)c2ccccc2N(Cc2ccccc2)S(=O)(=O)c2ccc(OC)cc2)CC1`: 60.4%, 17.8% (active) and 42.6%.
Turning to `CCc1ccccc1NC(=S)N(CCN1CCCCCC1)Cc1ccco1`, the % Hoechst-high responders was determined as 2.22%, the % tubulin-high responders was 4.39% (inactive) and the toxicity turned out to be 2.58%.
The matching figures for `O=C(CCn1ccc([N+](=O)[O-])n1)Nc1nccs1`: 2.43%, 6.18% (inactive) and 8.86%.
As to `N=C1C(c2nc3ccccc3s2)=C(O)CN1NC(=O)c1ccc([N+](=O)[O-])cc1`, the % Hoechst-high responders came to 1.37%, the % tubulin-high responders is 9.65% (inactive) and the toxicity is 4.7%.
The matching figures for `O=C(CCNS(=O)(=O)c1ccc(Br)s1)NCc1ccccc1Cl`: 1.95%, 0.853% (inactive) and 9.73%.
